Data reported in the supplement of paper PMC9177965.

System: HT29 RNF43 G659fs (RNF43 659mut, CRISPR-edited)
Assay: cell viability activity relative to DMSO (negative = inhibition); higher = more viable cells (less growth inhibition)
Settings: 5 µM; 96 h
Procedure: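 Broad Repurposing Library primary screen at a single dose of 5 uM. HT29 sg-Ctrl and HT29 RNF43 G659fs CRISPR-edited isogenic cells were seeded at 2500 cells/well in 384-well plates in duplicate and treated for 96 h. Viability was read by CellTiter-Glo and reported as % activity relative to DMSO, with MG132 as the positive control (negative = growth inhibition).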

Point of comparison: `COC(=O)[C@]12CCC(C)(C)C[C@H]1[C@H]1C(=O)C=C3[C@@]4(C)C=C(C#N)C(=O)C(C)(C)[C@@H]4CC[C@@]3(C)[C@]1(C)CC2`, cell viability activity -96.8%. Against it:
- C[C@H]1O[C@@H](O[C@H]2[C@@H](O)C[C@H](O[C@H]3[C@@H](O)C[C@H](O[C@H]4CC[C@@]5(C)[C@H](CC[C@@H]6[C@@H]5C[C@@H](O)[C@]5(C)[C@@H](C7=CC(=O)OC7)CC[C@]65O)C4)O[C@@H]3C)O[C@@H]2C)C[C@H](O)[C@@H]1O — higher, -89.3%
- COc1cc(/C=C/c2ccc(OC)cc2OC)cc(OC)c1 — higher, -65.4%
- CCS(=O)(=O)c1cccc(-c2cc(C(=O)NC3CCN(C)CC3)c(C)c3[nH]c4ncc(C)cc4c23)c1 — higher, -90.1%
- CCCCCCCCCCCCCCC[C@@H](O)[C@@H](N)CO — higher, -36.8%
- Nc1ncn([C@@H]2O[C@H](CO)[C@@H](O)[C@H]2O)c(=O)n1 — higher, -24.4%
- CC(C)(C)c1[nH]cnc1/C=c1\[nH]c(=O)/c(=C/c2ccccc2)[nH]c1=O — higher, -55.7%
- OC[C@H]1O[C@@H](Oc2cc(O)cc(/C=C/c3ccc(O)cc3)c2)[C@H](O)[C@@H](O)[C@@H]1O — higher, -34.4%
- CN1CC[C@@H](c2c(O)cc(O)c3c(=O)cc(-c4ccccc4Cl)oc23)[C@@H]1CO — higher, -90.1%
- COc1cc(N2CCC(N3CCN(C)CC3)CC2)ccc1Nc1ncc(Cl)c(Nc2ccccc2S(=O)(=O)C(C)C)n1 — higher, -53.9%
- O=C1NCCN1CCN1CCC(c2cn(-c3ccc(F)cc3)c3ccc(Cl)cc23)CC1 — higher, -93.7%
- CC(C)c1cc(C(C)C)c(-c2csc(N(CCN(C)C)Cc3cccnc3)n2)c(C(C)C)c1 — higher, -24%
- CC(C=CC(=O)NO)=CC(C)C(=O)c1ccc(N(C)C)cc1 (stereo not drawn) — higher, -95.2%
- CNCc1ccc(-c2cc(-c3nc(-c4ccc(S(=O)(=O)C(C)C)cc4)cnc3N)on2)cc1 — higher, -78.3%
- Cc1noc2c1-c1ccccc1C(c1ccc(Cl)cc1)=N[C@H]2CC(N)=O — higher, -53.9%
- NC(=NC1C2CC3CC(C2)CC1C3)Nc1ccc(I)cc1 (stereo not drawn) — higher, -49.5%
- CCN1CCN(c2ccc(C(C)(C)NC(=O)c3cc4[nH]c5ccccc5c(=O)c4cc3F)cn2)CC1 — higher, -45.9%
- Cn1ccc2cc(NC(=O)Nc3cccnc3)ccc21 — higher, -29.2%
- COc1c/c(=C2\C=c3ccccc3=N2)[nH]/c1=C\c1[nH]c(C)cc1C — higher, -93.8%
- O=c1cc(N2CCOCC2)oc2c(-c3cccc4c3sc3ccccc34)cccc12 — higher, -57.6%
- C=CC(=O)Nc1cccc(Nc2nc(Nc3ccc(OCCOC)cc3)ncc2F)c1 — higher, -33.3%
- CCNC(=O)Nc1ccc(-c2nc3c(c(N4CCOC[C@@H]4C)n2)CCN(C2COC2)C3)cc1 — higher, -36.7%
- Fc1ccc(-n2cc(CCCCN3CCC4(CC3)OCc3ccccc34)c3ccccc32)cc1 — higher, -70.6%
- COc1cc(OC)c(/C=C/S(=O)(=O)Cc2ccc(OC)c(OP(=O)(O)O)c2)c(OC)c1 — higher, -26.7%
- NC(=S)N/N=C/c1ncccc1N — higher, -58.9%
- C=CC(=O)Nc1cc2c(Nc3ccc(F)c(Cl)c3)ncnc2cc1C#CC(C)(C)N1CCN(C)CC1 — higher, -94.8%
- O=C(c1cn(Cc2cncn2Cc2ccc(Br)cc2)cc1-c1cccc2ccccc12)N1CCOCC1 — higher, -42.8%
- Fc1cc(-c2cccc3ncc(-c4cnn(C5CCNCC5)c4)nc23)cc(F)c1CN1CCOCC1 — higher, -93.7%
- COCC[n+]1c2c(n(Cc3cnccn3)c1C)C(=O)c1ccccc1C2=O — higher, -96.6%
- CC(=O)N(O)CCCCCNC(=O)CCC(=O)N(O)CCCCCNC(=O)CCC(=O)N(O)CCCCCN — higher, -56.3%
- CC(C)[C@H](C(=O)Nc1ccc(C(=O)NO)cc1)c1ccccc1 — higher, -95%
- COC(=O)C1=C(C#N)NC(C)=C(C(=O)OC(C)C)C1c1cccc([N+](=O)[O-])c1 (stereo not drawn) — higher, -44.7%
- CC(C)c1cc(-c2n[nH]c(=O)n2-c2ccc3c(ccn3C)c2)c(O)cc1O — higher, -87.1%
- CC[C@@]1(O)C(=O)OCc2c1cc1n(c2=O)Cc2cc3c([N+](=O)[O-])cccc3nc2-1 — higher, -93.9%
- COCCOC(=O)C1=C(C)NC(C)=C(C(=O)OC/C=C/c2ccccc2)C1c1cccc([N+](=O)[O-])c1 (stereo not drawn) — higher, -57.6%
- NS(=O)(=O)C#Cc1ccccc1 — higher, -68.8%
- O=C(Nc1cc(C(F)(F)F)cc(C(F)(F)F)c1)c1cc(Cl)ccc1O — higher, -94.4%
- CC(C)(O)C(=O)N1CCN(c2ccc(C(F)(F)F)c(C3=C(c4c[nH]c5ccccc45)C(=O)NC3=O)c2)CC1 — higher, -43.1%
